Screening data: PubChem BioAssay, National Center for Advancing Translational Sciences (NCATS)
The list is not random: actives were taken first. Their share in the collection is about 9.2%.
FLuc counter: firefly luciferase modulation, counter-screen for miR-21 project; P08659; AID 588342; Potency, µM (highest dose often 57.5 µM), without a hit: at the top dose activity change, negative = inhibition, hits mostly inhibitors; 6.9% of 360,000 active; purified FLuc, Km substrates, luminescence inhibition;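 further: plate controls were vehicle for no effect and reference inhibitor for full effect; nearly all actives have a fitted effect of over 55% in size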
Target sequence (P08659 whole entry, looked up): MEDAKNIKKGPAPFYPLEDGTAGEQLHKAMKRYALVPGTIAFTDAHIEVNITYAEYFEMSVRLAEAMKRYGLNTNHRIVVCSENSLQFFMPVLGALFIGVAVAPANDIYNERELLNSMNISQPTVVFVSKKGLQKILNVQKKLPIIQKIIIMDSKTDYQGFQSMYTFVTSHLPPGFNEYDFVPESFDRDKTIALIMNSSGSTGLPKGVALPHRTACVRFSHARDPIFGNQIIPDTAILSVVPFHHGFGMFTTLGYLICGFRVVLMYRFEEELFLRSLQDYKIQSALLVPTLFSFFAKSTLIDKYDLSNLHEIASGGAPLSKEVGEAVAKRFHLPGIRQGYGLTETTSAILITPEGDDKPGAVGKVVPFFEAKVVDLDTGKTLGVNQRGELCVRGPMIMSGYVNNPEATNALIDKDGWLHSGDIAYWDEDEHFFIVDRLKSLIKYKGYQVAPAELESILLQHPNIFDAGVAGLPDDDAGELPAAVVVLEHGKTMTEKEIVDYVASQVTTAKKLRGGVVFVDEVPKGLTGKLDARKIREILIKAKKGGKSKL
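Purified P. pyralis luciferase (10nM final) with 10uM D-luciferin and 10uM ATP (Km levels) in 50mM Tris acetate pH 7.5, 10mM Mg acetate, 0.01% Tween-20, 0.05% BSA; qHTS 6-point titration, ~60 µM downward; luminescence read.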
ELG1 genotox: induces genotoxicity in HEK293T cells with luciferase-tagged ELG1; HEK293T ELG1-luciferase reporter, luminescence, 16 h; 1.3% of 330,000 active; Potency, µM (doses to about 46 µM), without a hit: at the highest dose activity change, positive = activation, hits mostly activators; further: % of control where 0% means no effect; nearly all actives have a fitted effect of over 60% in size
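DMSO vehicle served as control against compound-treated ELG1-luciferase HEK293T cells; exposure lasted 16 hr at 37 °C and 5% CO2, followed by ONE-Glo luminescence detection after 30 min.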
ELG1 DNA repair: ELG1-dependent DNA repair inhibition; Potency, µM (titrated, usually from 46.1 µM), inactives show at the highest dose activity change, negative = inhibition, usual class: inhibitors; HEK293T ELG1-luciferase reporter, luminescence, 16 h; DNA damage induced by 5-fluorouridine; AID 504467; 2.3% of 330,000 active; further: on the % scale 0 is the no-effect control and ±100 the full control effect; nearly all actives have a fitted effect of over 55% in size
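Reporter activity after DNA damage by 5-fluorouridine is monitored. Compound-treated cells incubate 16 hr at 37 °C, then ONE-Glo is added for 30 min before luminescence reading.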
Rab9 promoter act: activators of Rab9 promoter; Huh7 Rab9 promoter-luciferase reporter, luminescence, 24 h; Potency, µM (top dose mostly 9.22 µM), for the others: top-dose activation, negative = inhibition, usual class: activators; 2.8% of 320,000 active; AID 485297; further: % of control where 0% means no effect; nearly all actives have a fitted effect of over 60% in size
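Steps: seed 1500 Huh7 Rab9-luc cells per well, rest 2 h at 37 °C; add compound in DMSO; incubate 24 h; add luciferase reagent, 10 min ambient; read luminescence.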
NPC1 prom act: activators of NPC1 promoter. Huh7 NPC1 promoter luciferase reporter, 24 h. Potency, µM (top dose mostly 9.22 µM), inactives show at the highest dose activation, actives largely listed as activators. 2.4% of 320,000 active; further: % of control where 0% means no effect; nearly all actives have a fitted effect of over 60% in size
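Readout is luciferase luminescence, reflecting NPC1 promoter activation in stably transfected Huh7 cells after 24 h compound exposure at 37 °C in reduced-serum medium with 10% FBS.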
SMN2 splice enh: SMN2 splice variant enhancement; HEK293 SMN2-luciferase splicing reporter, luminescence, 30-36 h; Potency, µM (series often up to 46.1 µM), for inactives: at the highest dose activity change, positive = activation, hits mostly activators; 2.8% of 210,000 active; AID 1458; further: % of control where 0% means no effect; nearly all actives have a fitted effect of over 55% in size
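qHTS luciferase splicing reporter: luminescence rises when SMN2 exon 7 is included in transfected HEK293 cells. Compound exposure lasted 30-36 h at 37C, with 4.5 mM final sodium butyrate as control, followed by a ONE-Glo read.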
Active calls of the source: *; ? = inconclusive; / = no result shown; [ ] = another dose, or the depositor's remark. The call rests on the fitted dose curve; in most records, active means well fitted curve in the direction sought with a large enough effect; inconclusive means small, poorly fitted or top-dose-only effect, or another doubt; inactive means no such curve, though single readings can be large; an effect the other way counts as inactive or inconclusive. Potency means the concentration at half of the fitted maximal effect.

SMILES	FLuc counter	ELG1 genotox	ELG1 DNA repair	Rab9 promoter act	NPC1 prom act	SMN2 splice enh
C/C(=N\NC(=O)c1nn(C)c(C)c1Br)c1cccc(NC(=O)c2ccoc2C)c1	2.4µM*	16%	?	?	26%	9%
O=C(CSc1nnc(Nc2ccccc2)s1)NC1CCCC1	/	-1%	14%	/	/	/
Cc1cc(/C=C(\C#N)c2nnc(N3CCOCC3)n2-c2ccccc2)c(C)n1-c1ccccc1	17µM*	1%	-9%	-7%	0%	-18%
O=[N+]([O-])c1cccnc1NCCc1c[nH]c2ccccc12	?	13µM*	?	2.5µM*	3.5µM*	/
CCN(CC)c1ccc(/C=N/NC(=O)c2ccco2)cc1	1.5µM*	5.8µM*	?	?	?	1.6µM*
O=c1cc(-c2ccccc2)oc2cc(O)cc(O)c12	/	/	/	/	/	4µM*
Cc1cc(C)c2nc(N3CCC(C(=O)NCc4ccccn4)CC3)sc2c1	17µM*	1%	?	21%	11%	-32%
CN(C)c1ccc(/C=N/NC(=O)c2ccccc2Cl)cc1	17µM*	?	?	13%	-1%	22µM*
Cc1cc(NC(=O)c2cccs2)cc(-c2nc3cc(Cl)ccc3o2)c1O	-5%	/	/	/	/	-5%
COC(=O)CSc1nc2cc(C)ccc2cc1C#N	13µM*	?	?	1.4µM*	1.6µM*	18µM*
Cc1nc(N2CCN(S(=O)(=O)c3ccccc3)CC2)c2c3c(sc2n1)CC(C)CC3 (stereo not given)	-7%	-13%	?	-5%	0%	-27%
O=C1C(=Cc2cccs2)C(=O)c2ccccc21	4.8µM*	10%	4%	10%	-1%	5%
O=C(NN1CCOCC1)c1cc(-c2ccccc2)nc2ccccc12	1%	0%	6%	-7%	1%	-12%
COc1ccc(C=C2C(=O)OC(C)(C)OC2=O)cc1OC	-11%	3%	?	0%[1.84 µM]	-3%	/
O=C(CN(Cc1ccccc1Cl)S(=O)(=O)c1ccc(Cl)cc1)N/N=C/c1ccc(C(=O)O)cc1	-1%	8%	12%	4%	4%	/
Cc1ccc(O)c(NC(=S)NC(=O)/C=C/c2ccco2)c1	-1%	?	?	26%	-7%	30%
COc1ccc(C(=O)Nc2ccc(N3CCCCC3)cc2)cc1Br	?	13%	?	?	27%	?
O=C(O)c1cccc(COc2ccc3c(c2)CCC3)c1	0.067µM*	?	?	3.2µM*	3.5µM*	/
CC(C)(C)c1ccc(C(=O)Nc2nnc(SCC(=O)NCC3CCCO3)s2)cc1 (stereo not given)	0.076µM*	?	?	0.32µM*	0.5µM*	/
CCCCNc1nc2c(S(=O)(=O)c3ccc(Br)cc3)nnn2c2ccsc12	-8%	/	/	/	/	/
COc1ccc(C)c2sc(NC(=O)C3=COCCO3)nc12	5.4µM*	16µM*	?	15%	14%	?
COc1cccc(CCNC(=O)c2cnc3sc(N4CCCCCC4)nn3c2=O)c1	1%	/	/	/	/	15%
COc1ccc2c(c1)CCc1c(C(=O)NCC(C)C)noc1-2	3.4µM*	13µM*	?	1.4µM*	1.1µM*	4.5µM*
Cc1ccc(-n2ncc(C(=O)NCCCN3CCc4ccccc4C3)c2C2CCN(C(=O)OC(C)(C)C)CC2)cc1C	-9%	/	/	/	/	/
COc1ccc(OC(=O)/C=C/c2ccc([N+](=O)[O-])cc2)cc1	7%	-1%	-2%	-10%[1.84 µM]	2%	/
SMILES	FLuc counter	ELG1 genotox	ELG1 DNA repair	Rab9 promoter act	NPC1 prom act	SMN2 splice enh
COc1ccc(NC(=O)CCn2c(-c3ccc(F)cc3)cc(C(C)=O)c2C)c(OC)c1	5%	/	/	/	/	/
COc1cc(NC(=O)C2=CC(c3ccc(F)cc3)=NS(=O)(=O)N2C)cc(OC)c1OC	1.3µM*	/	/	/	/	/
Cc1cc(C(=O)Cn2nc(C(=O)O)c3ccccc3c2=O)c(C)n1-c1ccccc1	0.95µM*	?	?	?	19%	-7%
COCCn1c(COc2ccc(OC)cc2)nc2ccccc21	-4%[2.3 µM]	6%	?	?	18%	17%
O=C(COc1ccc2c(c1)CCC2)NCc1cccc(Cl)c1	-9%	-3%	10%	-4%	-3%	/
Cc1nn(-c2ccccc2)c(N)c1N=Nc1ccccc1	6.7µM*	?	?	2µM*	2.8µM*	13µM*
Cc1cc(C)nc(N/N=C/c2cccc3ccccc23)n1	12µM*	9%	?	-2%	15%	26%
Cc1sc(NC(=O)c2c(F)cccc2F)nc1-c1ccccc1	?	5%	25%	4%	-6%	/
O=C1C(=O)N(Cc2cccnc2)C(c2cccc(Br)c2)/C1=C(/O)c1ccc2c(c1)OCO2 (stereo not given)	-1%	6%	-17%	-6%	1%	/
CC(=O)c1ccc(NC(=O)C2(c3ccccc3)CC2(Cl)Cl)cc1 (stereo not given)	27µM*	?	?	?	?	/
NC(=O)c1ccccc1OCC(=O)Nc1ccc2c(c1)OCCO2	8.5µM*	?	?	3.2µM*	?	/
O=C(Nc1nc2c(F)cccc2s1)c1ccc2c(c1)OCCO2	0.54µM*	/	/	/	/	/
COC(=O)c1ccc(OC(=O)c2ccccc2F)cc1	13µM*	2%	?	-2%	1%	-4%
Cc1nn(-c2ccccc2)c(C)c1/C=N/NC(=O)c1cc(O)cc(O)c1	19µM*	-15%	-29%	-4%	0%	/
CCc1ccccc1NC(=O)c1sc2nc3n(c(=O)c2c1C)CCC3	5%	/	/	/	/	/
O=C(NC1CC1)c1ccc(-c2nc3ccccc3s2)s1	0.15µM*	0.26µM*	?	0.32µM*	0.4µM*	0.5µM*
COc1ccc(CNC(=O)c2cccs2)cc1	4%	1%	13%	1%	3%	-3%
N#Cc1c(NC(=O)c2ccc(Cn3cc(Br)cn3)o2)sc2c1CCCCC2	11µM*	1%	-8%	-1%	21%	?
CCCc1ccc(C(=O)CCC(=O)O)cc1	24µM*	19%	?	5%	8%	-6%
